# Results from PubChem BioAssay (Tox21).
# Calls of active or inactive are those of the source. The call rests on the fitted dose curve; in most records, active means well fitted curve in the direction sought with a large enough effect in the repeat runs; inconclusive means weak or mixed curves; inactive means flat fitted curve, though single readings scatter.
# Assay: qHTS assay to test for compound auto fluorescence at 535 nm (green) in HepG2 cells (AID 720675)
# Details: green autofluorescence 485/535 nm, 1 h; series mostly up to 91.3 µM
# From the text: National Center for Advancing Translational Sciences [NCATS]
# NIH Chemical Genomics Center [NCGC]
# U.S. Environmental Protection Agency [EPA]
# National Institutes of Environmental Health Sciences [NIEHS]
# National Toxicology Program [NTP]
# U.S. Food and Drug Administration [FDA]
# Compound auto fluorescence often interferes with screening of the compound library against various biological targets and signaling pathways. Some of these compounds may have fluorophoric properties. Such properties may interfere with the assay outputs resulting in false positives and/or negatives. To decrease such complications and ensure the compound activities are relevant in terms of biological response, the Tox21 10K compound library was screened for auto fluorescence.
# From the fluorophores used as reporter signals in our screening assays, the auto fluorescence equivalencies of compounds against three fluorophores have been evaluated: Triamterene, Fluorescein and Rose Bengal sodium for blue, green and red fluorescence, respectively. The fluorescence intensities were measured using Excitation/Emission wavelengths at 405/460nm, 485/535nm and 540/590nm for blue, green and red labels, respectively. This assay includes the green fluorescence data.
# Tox21 Assay Protocol Summary:
# 2,000 HepG2 cells in 5 uL of culture medium (MEM containing 10% FBS) per well were dispensed into black wall/clear bottom 1536-well plates using a Multidrop Combi Dispenser (ThermoFisher Scientific, Waltham, MA). The assay plates were incubated overnight at 37 C to allow cell attachment to the well bottom, followed by the transfer of 23 nL compound or DMSO vehicle by a pintool work station (Kalypsys , San Diego, CA). After the assay plates were incubated for 1 hr at 37 C and 5% CO2, fluorescence intensities in the assay plates were measured by an Envision (PerkinElmer, Shelton, CT) plate reader using three labels for measuring blue, green and red fluorescence at […] 460, 535 and 590 nm respectively.
# On the % scale 0 is the no-effect control and ±100 the full control effect.
SMILES,outcome,"fluorescence, % of fluorescein control"
CCCCCCCCCCCC(=O)[O][Sn]([CH2]CCC)([CH2]CCC)[O]C(=O)CCCCCCCCCCC,inactive,
O=C(OCCOCCO)c1ccccc1Nc1cccc(C(F)(F)F)c1,,0.199% [at 18.6 µM] (inactive)
CC1CN(c2cc3c(cc2F)c(=O)c(C(=O)O)cn3-c2ccc(F)cc2F)CCN1 (stereo not given),inactive,
CCCCC(=O)O[C@]1(C(=O)CO)CC[C@H]2[C@@H]3CCC4=CC(=O)CC[C@]4(C)[C@H]3[C@@H](O)C[C@@]21C,inactive,
ON(Cc1ccccc1)Cc1ccccc1,inactive,
CCCC1C(CC)=CC(CC)=CN1c1ccccc1 (stereo not given),inactive,
COC(OC)(C(=O)c1ccccc1)c1ccccc1,inactive,
NC(=O)Nc1ccc(Cl)c(Cl)c1,inactive,
CNC(=O)N(c1ccccc1)c1ccccc1,inactive,
OC/C(Br)=C(\Br)CO,inactive,
CNC(=S)NC,inactive,
Cc1ccc(/C=N/n2c(-c3ccccc3)csc2=S)cc1,inactive,
CCOC(=O)c1ccccc1C,inactive,
c1cnc2c(n1)CCCC2,inactive,
O=Cc1c(Cl)cccc1Cl,inactive,
CN(C)C(=O)Nc1ccc(Oc2ccc(Cl)cc2)cc1,inactive,
Cc1cc(O)c2c(O)c3c(O)cccc3cc2c1,inactive,
CCOC(=O)c1ccccc1OC,inactive,
CC(=O)Oc1ccc(C(=C2CCCCC2)c2ccc(OC(C)=O)cc2)cc1,inactive,
Cc1occc1C(=O)Nc1ccc(C(=O)N2CCC(F)(F)/C(=C\C(=O)N3CCC(N4CCCCC4)CC3)c3ccccc32)cc1,inactive,

SMILES,outcome,"fluorescence, % of fluorescein control"
O=C(CCC1CCN(Cc2ccccc2)CC1)c1ccc2c(c1)NCCCC2,inactive,
C[N+](C)(C)CCOC(N)=O,inactive,
COc1cc2c(cc1OC)-c1cc(=Nc3c(C)cc(C)cc3C)n(C)c(=O)n1CC2,inactive,
NC(=O)N(O)[C@@H]1COc2cc(OCc3ccccc3)ccc21,inactive,
CCc1nn(CCCN2CCN(c3cccc(Cl)c3)CC2)c(=O)n1CCOc1ccccc1,inactive,
CCC(C(=O)OCCOCCN(CC)CC)c1ccccc1 (stereo not given),inactive,
CC(C)CCCCCCOC(=O)CCCCC(=O)OCCCCCCC(C)C,inactive,
CCC(C)(O)CCC=C(C)C (stereo not given),inactive,
COc1ccc(CCC(=O)c2c(O)cc(O[C@@H]3O[C@H](CO)[C@@H](O)[C@H](O)[C@H]3O[C@@H]3O[C@@H](C)[C@H](O)[C@@H](O)[C@H]3O)cc2O)cc1O,inactive,
Cc1nc2ccccc2s1,inactive,
C=CC(C)=CCC=C(C)C,inactive,
C=CC(=C)CCCC(C)(C)OC(C)=O,inactive,
CCCCN(CCCC)C(=S)SSC(=S)N(CCCC)CCCC,inactive,
CC(C)(C)CC(C)(C)c1ccc(OCCO)cc1,inactive,
C[C@@H]1C[C@H]2[C@@H]3CCC4=CC(=O)C=C[C@]4(C)[C@@]3(F)[C@@H](O)C[C@]2(C)[C@@]1(O)C(=O)CO,inactive,
COc1cc2ncnc(Nc3ccc(F)c(Cl)c3)c2cc1OCCCN1CCOCC1,inactive,
O=C(O)c1cccc(O)c1,inactive,
CC(N)CN (stereo not given),inactive,
O=C(CCCN1CCC(O)(c2ccc(Br)cc2)CC1)c1ccc(F)cc1,,0.0047% [at 18.6 µM] (inactive)
Cc1ccnc2ccccc12,inactive,
